Data from the supplement of paper PMC10127200.

Assays:
Assay in all cases: Euclidean distance of Cell Painting phenotypic profile (signed KS, 77 features) to DMSO centroid (dimensionless distance); higher = stronger phenotypic change vs DMSO (phenoactivity)
Conditions in all cases: 48 h; 5 or 10 uM (library dependent)
786-O = tested on: 786-O
Summary of the method: (§1)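 Harmony extracted 77 features from 20X confocal images (9 fields/well) of stained cells, scoring each as a signed Kolmogorov-Smirnov statistic against same-plate vehicle wells. The cells, five cancer lines and a healthy fibroblast line, had received library compounds for 48 h at 10 or 5 uM depending on library, with 0.1% DMSO final. Phenoactivity is the Euclidean distance from each plate-position-corrected, correlation-weighted, top-dose replicate-averaged profile to the median vehicle profile.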

A549 = tested on: A549
Summary of the method: as §1

FB = tested on: FB
Summary of the method: as §1

HEPG2 = tested on: HEPG2
Summary of the method: as §1

OVCAR4 = tested on: OVCAR4
Summary of the method: as §1

DU145 = tested on: DU145
Summary of the method: as §1

Row | SMILES | Euclidean distance (786-O) | Euclidean distance (A549) | Euclidean distance (FB) | Euclidean distance (HEPG2) | Euclidean distance (OVCAR4) | Euclidean distance (DU145)
1 | CCN1C[C@]2(OC(=O)c3ccccc3NC(C)=O)CC[C@H](OC)[C@@]34[C@@H]2C[C@@H]([C@@H]13)[C@@]1(O)C[C@H](OC)[C@H]2C[C@@H]4[C@]1(O)[C@H]2OC [Lappaconitine] | 0.914 | 0.59 | 1.1 | 0.579 | 1.35 | 
2 | O=[N+]([O-])C(Br)(CO)CO [Bronopol] | 1.36 | 1.03 | 0.825 | 0.735 | 1.59 | 1.02
3 | COC1=C[C@@H]2[C@@H]3Cc4ccc(OC)c(O)c4[C@]2(CCN3C)CC1=O [Sinomenine] | 0.934 | 0.651 | 0.89 | 0.668 | 0.854 | 
4 | C[C@@H]1[C@H](O)[C@@H](C)/C=C/C=C/CC/C=C/C=C/C=C/C=C/[C@H](O[C@H]2O[C@@H](C)[C@H](O)[C@@H](N)[C@H]2O)C[C@@H]2O[C@](O)(C[C@@H](O)[C@H](O)CC[C@@H](O)C[C@@H](O)C[C@@H](O)CC(=O)O[C@H]1C)C[C@H](O)[C@H]2C(=O)O [Nystatin (Fungicidin)] | 1.05 | 1.12 | 0.85 | 1.2 | 1.06 | 1.4
